# Reference: PubChem BioAssay AID1159580 (chemical genetic matrix, 2015)
# Among all 5,500 compounds or so, about 2,000 (36%) were called active. Another 18% or so got no clear call; they are omitted. No stated cut-off is given here; in the data, active means normalized growth mostly below about 0.91 (no sharp cut-off); inconclusive means no clear call, values can overlap the other calls; inactive means mostly above about 0.92. Some of the results follow.
# Experiment: chemical genetic growth profiling, strain panel (AID 1159580);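 further: tested at 20 µM; growth read once vehicle control cultures reached saturation at 30 °C; 1 = growth at the plate median or of vehicle wells; lower values mean less growth of the strain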
# Settings: growth OD
smiles,measurement,setting,value
COc1cc2c(cc1OC)C1C(=O)c3c(cc4c(c3O)C=CC(C)(C)O4)OC1CO2 (configuration not stated),normalized growth,"S. cerevisiae deletion strains, locus YBR021W, strain FUR4, hits give low values",1 (inactive)
same,normalized growth,"S. cerevisiae deletion strains, locus YBR229C, strain ROT2, hits give low values",1.02 (inactive)
same,normalized growth,"S. cerevisiae deletion strains, locus YCL029C, strain bik1, hits give low values",1.03 (inactive)
same,normalized growth,"S. cerevisiae deletion strains, locus YDL035C, strain GPR1, hits give low values",1.03 (inactive)
same,normalized growth,"S. cerevisiae deletion strains, locus YDL074C, strain BRE1, hits give low values",1.13 (inactive)
same,normalized growth,"S. cerevisiae deletion strains, locus YDL101C, strain DUN1, hits give low values",1.01 (inactive)
same,normalized growth,"S. cerevisiae deletion strains, locus YDL134C, strain PPH21, hits give low values",1 (inactive)
same,normalized growth,"S. cerevisiae deletion strains, locus YDL185W, strain tfp1, hits give low values",1.02 (inactive)
same,normalized growth,"S. cerevisiae deletion strains, locus YDL192W, strain arf1, hits give low values",0.996 (inactive)
same,normalized growth,"S. cerevisiae deletion strains, locus YDR101C, strain arx1, hits give low values",0.99 (inactive)
same,normalized growth,"S. cerevisiae deletion strains, locus YDR162C, strain NBP2, hits give low values",1.03 (inactive)
same,normalized growth,"S. cerevisiae deletion strains, locus YDR318W, strain mcm21, hits give low values",1.02 (inactive)
same,normalized growth,"S. cerevisiae deletion strains, locus YDR388W, hits give low values",1.02 (inactive)
same,normalized growth,"S. cerevisiae deletion strains, locus YDR502C, strain sam2, hits give low values",1.02 (inactive)
same,normalized growth,"S. cerevisiae deletion strains, locus YER110C, hits give low values",1.02 (inactive)
same,normalized growth,"S. cerevisiae deletion strains, locus YER155C, strain BEM2, hits give low values",1.04 (inactive)
same,normalized growth,"S. cerevisiae deletion strains, locus YER167W, strain BCK2, hits give low values",1.01 (inactive)
same,normalized growth,"S. cerevisiae deletion strains, locus YGL078C, strain dbp3, hits give low values",1.01 (inactive)
same,normalized growth,"S. cerevisiae deletion strains, locus YGL086W, strain mad1, hits give low values",1.01 (inactive)
same,normalized growth,"S. cerevisiae deletion strains, locus YGL248W, strain PDE1, hits give low values",1.03 (inactive)
same,normalized growth,"S. cerevisiae deletion strains, locus YGR135W, strain pre9, hits give low values",1.06 (inactive)
same,normalized growth,"S. cerevisiae deletion strains, locus YGR229C, strain SMI1, hits give low values",1.3 [resistant] (active)
same,normalized growth,"S. cerevisiae deletion strains, locus YGR252W, strain gcn5, hits give low values",1.08 (inactive)
same,normalized growth,"S. cerevisiae deletion strains, locus YHR079C, strain IRE1 (second series), hits give low values",1.02 (inactive)
same,normalized growth,"S. cerevisiae deletion strains, locus YHR094C, strain hxt1, hits give low values",1.03 (inactive)
same,normalized growth,"S. cerevisiae deletion strains, locus YHR129C, strain ARP1, hits give low values",1.02 (inactive)
same,normalized growth,"S. cerevisiae deletion strains, locus YHR200W, strain rpn10, hits give low values",1.02 (inactive)
same,normalized growth,"S. cerevisiae deletion strains, locus YIL066C, strain RNR3, hits give low values",1 (inactive)
same,normalized growth,"S. cerevisiae deletion strains, locus YIL073C, strain SPO22, hits give low values",1.28 (inactive)
same,normalized growth,"S. cerevisiae deletion strains, locus YIL125W, strain kgd1, hits give low values",1 (inactive)
same,normalized growth,"S. cerevisiae deletion strains, locus YIR030C, strain dcg1, hits give low values",1.02 (inactive)
same,normalized growth,"S. cerevisiae deletion strains, locus YJL095W, strain BCK1, hits give low values",1.05 (inactive)
same,normalized growth,"S. cerevisiae deletion strains, locus YJL134W, strain LCB3, hits give low values",1.01 (inactive)
same,normalized growth,"S. cerevisiae deletion strains, locus YJL168C, strain set2, hits give low values",1.03 (inactive)
same,normalized growth,"S. cerevisiae deletion strains, locus YJL187C, strain SWE1 (second series), hits give low values",1.01 (inactive)
same,normalized growth,"S. cerevisiae deletion strains, locus YKL009W, strain mrt4, hits give low values",1.04 (inactive)
same,normalized growth,"S. cerevisiae deletion strains, locus YKL068W, hits give low values",1.01 (inactive)
same,normalized growth,"S. cerevisiae deletion strains, locus YKL085W, strain MDH1 (second series), hits give low values",1.01 (inactive)
same,normalized growth,"S. cerevisiae deletion strains, locus YKL085W, strain MDH1, hits give low values",1.01 (inactive)
same,normalized growth,"S. cerevisiae deletion strains, locus YKL190W, strain CNB1, hits give low values",1 (inactive)
same,normalized growth,"S. cerevisiae deletion strains, locus YKR001C, strain vps1, hits give low values",0.724 (active)
same,normalized growth,"S. cerevisiae deletion strains, locus YLR039C, strain RIC1, hits give low values",0.992 (inactive)
same,normalized growth,"S. cerevisiae deletion strains, locus YLR058C, strain SHM2, hits give low values",1.01 (inactive)
same,normalized growth,"S. cerevisiae deletion strains, locus YLR102C, strain apc9, hits give low values",1.02 (inactive)
same,normalized growth,"S. cerevisiae deletion strains, locus YLR262C, strain YPT6, hits give low values",0.991 (inactive)
same,normalized growth,"S. cerevisiae deletion strains, locus YLR268W, strain sec22, hits give low values",1.02 (inactive)
same,normalized growth,"S. cerevisiae deletion strains, locus YLR342W, strain FKS1 (second series), hits give low values",0.961 (inactive)
same,normalized growth,"S. cerevisiae deletion strains, locus YLR371W, strain rom2, hits give low values",1.03 (inactive)
same,normalized growth,"S. cerevisiae deletion strains, locus YLR418C, strain cdc73, hits give low values",1.13 (inactive)
same,normalized growth,"S. cerevisiae deletion strains, locus YML016C, strain PPZ1, hits give low values",0.996 (inactive)
same,normalized growth,"S. cerevisiae deletion strains, locus YML032C, strain rad52, hits give low values",0.998 (inactive)
same,normalized growth,"S. cerevisiae deletion strains, locus YML124C, strain tub3, hits give low values",1.02 (inactive)
same,normalized growth,"S. cerevisiae deletion strains, locus YMR078C, strain ctf18, hits give low values",1.02 (inactive)
same,normalized growth,"S. cerevisiae deletion strains, locus YMR223W, strain ubp8, hits give low values",1.01 (inactive)
same,normalized growth,"S. cerevisiae deletion strains, locus YMR307W, strain GAS1, hits give low values",1.18 (inactive)
same,normalized growth,"S. cerevisiae deletion strains, locus YNL067W, strain RPL9B, hits give low values",1.01 (inactive)
same,normalized growth,"S. cerevisiae deletion strains, locus YNL153C, strain GIM3, hits give low values",1.04 (inactive)
same,normalized growth,"S. cerevisiae deletion strains, locus YNL233W, strain BNI4, hits give low values",1.06 (inactive)
same,normalized growth,"S. cerevisiae deletion strains, locus YNL250W, strain rad50, hits give low values",1.05 (inactive)
same,normalized growth,"S. cerevisiae deletion strains, locus YNL271C, strain bni1, hits give low values",1.01 (inactive)
same,normalized growth,"S. cerevisiae deletion strains, locus YNL298W, strain CLA4, hits give low values",1 (inactive)
same,normalized growth,"S. cerevisiae deletion strains, locus YNL307C, strain MCK1, hits give low values",1.03 (inactive)
same,normalized growth,"S. cerevisiae deletion strains, locus YNR052C, strain pop2, hits give low values",1.04 (inactive)
same,normalized growth,"S. cerevisiae deletion strains, locus YOL012C, strain htz1",0.98 (inactive)
same,normalized growth,"S. cerevisiae deletion strains, locus YOL147C, strain pex11, hits give low values",1.01 (inactive)
same,normalized growth,"S. cerevisiae deletion strains, locus YOR061W, strain CKA2, hits give low values",1 (inactive)
same,normalized growth,"S. cerevisiae deletion strains, locus YOR069W, strain VPS5, hits give low values",1.01 (inactive)
same,normalized growth,"S. cerevisiae deletion strains, locus YOR136W, strain idh2, hits give low values",1.06 (inactive)
same,normalized growth,"S. cerevisiae deletion strains, locus YOR144C, strain elg1, hits give low values",1.01 (inactive)
same,normalized growth,"S. cerevisiae deletion strains, locus YOR184W, strain ser1, hits give low values",0.99 (inactive)
same,normalized growth,"S. cerevisiae deletion strains, locus YOR316C, strain cot1, hits give low values",1.02 (inactive)
same,normalized growth,"S. cerevisiae deletion strains, locus YPR119W, strain clb2, hits give low values",1.02 (inactive)
same,normalized growth,"S. cerevisiae deletion strains, locus YPR141C, strain kar3, hits give low values",1 (inactive)
same,normalized growth,"S. cerevisiae deletion strains, locus YPR163C, strain tif3, hits give low values",1.03 (inactive)
same,normalized growth,"S. cerevisiae deletion strains, locus YPR167C, strain met16, hits give low values",1.01 (inactive)
same,normalized growth,"S. cerevisiae deletion strains, strain wtn01, hits give low values",0.989 (inactive)
same,normalized growth,"S. cerevisiae strains, strain wild type, hits give low values",1.02 (inactive)
